In PubChem BioAssay (NCI) one finds growth data, which are given here for 13 compounds.

Among the test systems are DU-145 prostate; K-562 leukemia; MALME-3M melanoma; MDA-MB-231 breast; RXF 393 renal; SF-268 CNS; SF-295 CNS; SF-539 CNS; UACC-257 melanoma; M14 melanoma.
Holding throughout (test): NCI-60 one-dose screen, 48 h (100 = growth as untreated, 0 = no growth, -100 = all killed)
What all share (conditions): 10 µM unless noted

This is part of a sample that, as a whole, favours compounds with a hit. Of some 83,000 tested, about 20% had one in any assay.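 Treatment: one concentration, 48 hours, 96-well format. Scoring: percent growth, with anything below 10 considered active.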 A number with no mark means an inactive call. Activity calls are given as the source filed them.

`Cc1ccc(-c2c3c(N)c4c(nc3nc3c2c(C)nn3-c2ccccc2)CCCC4)cc1`: the growth in the assay with DU-145 prostate is 105%; in the assay with K-562 leukemia, 36.6%; in the assay with MALME-3M melanoma, 107%; with MDA-MB-231 breast it was 97.1%; in the assay with RXF 393 renal, 97%; in the assay with SF-268 CNS, 108%. Besides, the growth with SF-295 CNS is 100%; in the assay with SF-539 CNS, 103%; in the assay on UACC-257 melanoma it was 92.2%; in the assay on M14 melanoma it was 110%.
As to `Cc1ccc2nc(NC(=O)CSC(=S)N3CCN(Cc4ccccc4)CC3)sc2c1`, the growth in the assay on DU-145 prostate is -96.9% (active); in the assay with K-562 leukemia it was 11.8%; in the assay with MALME-3M melanoma, -58% (active); in the assay with MDA-MB-231 breast, -7.45% (active); in the assay on RXF 393 renal, -58% (active); in the assay on SF-268 CNS, -14.9% (active). The growth in the assay on SF-295 CNS was -13.1% (active); with SF-539 CNS, 1.99% (active); with UACC-257 melanoma, -63.4% (active); with M14 melanoma, -56.7% (active).
Turning to `COc1ccc(/C=C2\CN(Cc3cn(CCCNc4ccnc5cc(Cl)ccc45)nn3)C/C(=C\c3ccc(OC)c(OC)c3)C2=O)cc1OC`, the growth was 11.7% in the assay on DU-145 prostate; 4.56% (active) with K-562 leukemia; 17.8% in the assay on MALME-3M melanoma; -10.2% (active) with MDA-MB-231 breast; -95.1% (active) in the assay with RXF 393 renal; -4.95% (active) in the assay with SF-268 CNS. Also, the growth with SF-295 CNS is -55.9% (active); in the assay on SF-539 CNS it was 6.69% (active); in the assay with UACC-257 melanoma, 45.3%; with M14 melanoma, -21.5% (active).
Turning to `O=C(Nc1ccc(Cl)c(Cl)c1)NC(CO)(CO)CO`, the growth was 112% in the assay with DU-145 prostate; 92.8% in the assay with K-562 leukemia; 87.7% with MALME-3M melanoma; 109% with MDA-MB-231 breast; 100% with RXF 393 renal; 97.8% in the assay on SF-268 CNS. Moreover, the growth is 94.4% with SF-295 CNS, 103% with SF-539 CNS, 97.5% with UACC-257 melanoma and 97.4% in the assay with M14 melanoma.
Regarding `COc1ccc(-c2c3c(N)c4c(nc3nc3c2c(C)nn3-c2ccccc2)CCCCC4)cc1`, the growth was 91.6% in the assay on DU-145 prostate; 24.5% with K-562 leukemia; 101% in the assay on MALME-3M melanoma; 105% in the assay with MDA-MB-231 breast; 106% with RXF 393 renal; 94.5% in the assay on SF-268 CNS. The growth with SF-295 CNS is 85%; with SF-539 CNS, 93.9%; in the assay with UACC-257 melanoma, 93.9%; in the assay with M14 melanoma, 88.9%.
For `COc1cc(CNCCN2C(=O)c3ccc4c5c(ccc(c35)C2=O)C(=O)N(CCNCc2cc(OC)c(OC)c(OC)c2)C4=O)cc(OC)c1OC`, the growth was -56.8% (active) in the assay with DU-145 prostate; -4.93% (active) with K-562 leukemia; -50.5% (active) with MALME-3M melanoma; -83.9% (active) with MDA-MB-231 breast; -94.9% (active) with RXF 393 renal; -46.8% (active) in the assay on SF-268 CNS. In addition, the growth in the assay with SF-295 CNS is -68% (active); in the assay with SF-539 CNS, -84% (active); in the assay with UACC-257 melanoma, -70.9% (active); in the assay with M14 melanoma it was -96.9% (active).
Take `O/N=C/c1cccs1`: the growth with DU-145 prostate was 116%; in the assay on K-562 leukemia, 87.2%; in the assay on MALME-3M melanoma, 105%; with MDA-MB-231 breast, 112%; in the assay on RXF 393 renal, 107%; in the assay with SF-268 CNS, 111%. Besides, the growth in the assay on SF-295 CNS is 95%; in the assay with SF-539 CNS it was 96.9%; in the assay with UACC-257 melanoma it was 98.5%; in the assay on M14 melanoma it was 105%.
For `COc1cc(C2CC(=O)Nc3c2ccc2ccccc32)cc(Br)c1OC` (stereo not given), the growth was -4.56% (active) in the assay with DU-145 prostate; 6.59% (active) in the assay on K-562 leukemia; 27.6% in the assay on MALME-3M melanoma; 28.5% in the assay on MDA-MB-231 breast; -1.55% (active) in the assay on RXF 393 renal; 42.5% in the assay with SF-268 CNS. For the same compound, the growth is -33.7% (active) in the assay on SF-295 CNS, 0.195% (active) with SF-539 CNS, 59.7% in the assay with UACC-257 melanoma and -15.3% (active) with M14 melanoma.
In the case of `COc1cc(/C=N/NC(=O)c2cnn3c2NC(c2ccccc2)C3)ccc1OC1CCCC1` (stereo not given), the growth with DU-145 prostate was 26.5%; in the assay on K-562 leukemia, 18.7%; in the assay on MALME-3M melanoma, 40.1%; in the assay with MDA-MB-231 breast it was 52.7%; with RXF 393 renal, -27.9% (active); in the assay on SF-268 CNS, 36.9%. Besides, the growth with SF-295 CNS was 6.52% (active); in the assay on SF-539 CNS it was -15.6% (active); in the assay with UACC-257 melanoma, 43.4%; with M14 melanoma it was 22.8%.
For `CSc1ccc(OC(C)=O)cc1C`, the growth in the assay with DU-145 prostate was 94%; in the assay with K-562 leukemia it was 114%; in the assay with MALME-3M melanoma it was 95.5%; with MDA-MB-231 breast, 113%; with RXF 393 renal it was 98.5%; in the assay on SF-268 CNS it was 94.3%. For the same compound, the growth in the assay on SF-295 CNS is 97.7%; in the assay on SF-539 CNS, 98.5%; with UACC-257 melanoma it was 97.6%; in the assay on M14 melanoma, 101%.
`c1ccc2cc(Cn3c(-c4ccc5ccccc5c4)[n+](Cc4ccc5ccccc5c4)c4ccccc43)ccc2c1`: the growth in the assay with DU-145 prostate is -19.2% (active); with K-562 leukemia it was -45.1% (active); in the assay on MALME-3M melanoma it was -58% (active); in the assay on MDA-MB-231 breast it was -72.9% (active); with RXF 393 renal it was -65% (active); in the assay with SF-268 CNS, -83.5% (active). Moreover, the growth with SF-295 CNS was -79.1% (active); in the assay with SF-539 CNS, -75.2% (active); in the assay on UACC-257 melanoma it was -38.5% (active); in the assay with M14 melanoma, -72.8% (active).
Take `Cc1nc2cc(Nc3nc(N4CCCCC4)nc(N4CCOCC4)n3)ccc2n1Cc1ccccc1`: the growth in the assay with DU-145 prostate is 5.36% (active); in the assay on K-562 leukemia, 84.3%; in the assay on MALME-3M melanoma, -3.76% (active); in the assay on MDA-MB-231 breast, 9.6% (active); in the assay with RXF 393 renal, -5.84% (active); in the assay on SF-268 CNS it was 69%. The growth with SF-295 CNS was 78.9%; in the assay with SF-539 CNS, 81.6%; with UACC-257 melanoma it was 60.4%; in the assay on M14 melanoma, 48.4%.
Take `Fc1ccccc1Nc1ccc2nnc(-c3ccncc3)n2n1`: the growth in the assay on DU-145 prostate is 110%; with K-562 leukemia, 93.4%; in the assay on MALME-3M melanoma it was 103%; with MDA-MB-231 breast, 101%; in the assay on RXF 393 renal it was 113%; in the assay on SF-268 CNS, 101%. In addition, the growth in the assay on SF-295 CNS is 112%; in the assay on SF-539 CNS, 106%; in the assay on UACC-257 melanoma, 105%; in the assay on M14 melanoma, 104%.
